Assay [1] is described as follows: qHTS assay to identify small molecule agonists of the estrogen receptor alpha (ER-alpha) signaling pathway in the presence of an antagonist - cell viability counter screen (AID 1259386).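 Further: series mostly up to about 92 µM; cells exposed to compounds for 22 h at 37 °C before the viability read; nearly all actives have a fitted effect of over 30% in size.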 The method in brief:
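Using estrogen-depleted VM7Luc4E2 cells, the 15-concentration compound series was applied together with 10.0nM ICI-182,780 and incubated 22hr at 37C/5% CO2. Cell viability was then scored by CellTiter-Fluor.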
On the technique in general: In qHTS, concentration-response curves come from the screen itself.

For assay [2], the target named is Progesterone receptor (Homo sapiens) (UniProt P06401). Nature of the assay: qHTS assay to identify small molecule agonists of the progesterone receptor (PR) signaling pathway (AID 1346784; calls by dose curve; further: nearly all actives have a fitted effect of over 30% in size; further: potency means the concentration at half of the fitted maximal effect). In a few lines: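 Beta-lactamase reporter read-out: after 16 hr compound treatment at 37C and a further 2 hr at room temperature with LiveBLAzer B/G FRET substrate, fluorescence was measured in PR-UAS-bla HEK 293T cells grown in 2% charcoal-stripped serum.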

Assay [3] shares this target. In words: qHTS assay to identify small molecule antagonists of the progesterone receptor (PR) signaling pathway (AID 1346795; active means well fitted inhibition curve with a large enough effect in the signal ratio in the repeat runs, not every such curve was filed as active; the % refers to the signal ratio; further: potency means the concentration at half of the fitted maximal effect). The method in brief: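 Read-out is fluorescence from the LiveBLAzer B/G FRET substrate, cleaved by a UAS-controlled beta-lactamase in PR-UAS-bla HEK293T cells after 16 hr exposure to compound plus 1 nM promegestone (final), followed by 2 hr at room temperature.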

Assay [4] can be described thus: qHTS assay to identify small molecule antagonists of the progesterone receptor (PR) signaling pathway - cell viability counter screen (AID 1346798). Further: series mostly up to about 92 µM; nearly all actives have a fitted effect of over 50% in size. The method in brief: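 HEK293T PR-UAS-bla, 2% charcoal-stripped FBS; 4 hr pre-plate; cpd + R5020, 16 h 37C; LiveBLAzer read first; then CellTiter-Glo 30 min RT, luminescence.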
The nature of assay [5]: qHTS assay to identify small molecule agonists of the progesterone receptor (PR) signaling pathway - cell viability counter screen (AID 1346799; calls by dose curve; further: nearly all actives have a fitted effect of over 45% in size). In a few lines:
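Luminescence from CellTiter-Glo, added after the beta-lactamase FRET read in the same wells, gave cytotoxicity in PR-UAS-bla HEK293T cells treated with compounds for 16 hr at 37C.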

Assay [6] is described as follows: qHTS assay to identify small molecule antagonists of the TGF-beta/Smad signaling pathway - cell viability counter screen (AID 1346824). Further: nearly all actives have a fitted effect of over 50% in size. In a few lines:
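Cytotoxicity counter-screen run in the same wells as the beta-lactamase Smad reporter read: CellTiter-Glo luminescence after 30 min at room temperature. HEK 293T SBE-bla cells had 5 hr compound exposure at 37 C with TGF-beta1 (0.25 ng/mL stock).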

The nature of assay [7]: qHTS assay to identify small molecule agonists of the TGF-beta/Smad signaling pathway - cell viability counter screen (AID 1346829). Further: top concentration of the series differs between compounds; nearly all actives have a fitted effect of over 45% in size. In a few lines:
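In parallel with the Smad reporter read, viability of HEK 293T cells stably carrying SBE-bla is quantified by ATP luminescence following 5 hr compound treatment.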

Assay [8] in a line: qHTS assay to identify small molecule agonists of the TGF-beta/Smad signaling pathway (AID 1346859; active means well fitted activation curve with a large enough effect in the signal ratio in the repeat runs, not every such curve was filed as active; the % refers to the signal ratio; further: series mostly up to about 77 µM). The method in brief:
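SBE-bla HEK 293T, 4,000 cells/well, plated o/n; cpd in DMSO, 5 hr, 37 C/5% CO2; B/G FRET substrate 2 hr RT; ex 405, em 460/530 nm.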

Assay [9] deals with Thyrotropin-releasing hormone receptor (Homo sapiens) (UniProt P34981). In words: qHTS assay to identify small molecule antagonists of the thyrotropin-releasing hormone receptor (TRHR) signaling pathway (AID 1346877; active means well fitted inhibition curve with a large enough effect in the repeat runs, not every such curve was filed as active; further: series mostly up to about 51 µM). In a few lines: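 Calcium signal in dye-loaded TRHR/HEK293 cells; compounds added 5 min before TRH (1 nM final); fluorescence monitored 3 min at 1 s steps.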
For assay [10] the target is unchanged. In words: qHTS assay to identify small molecule agonists of the thyrotropin-releasing hormone receptor (TRHR) signaling pathway (AID 1346891; calls by dose curve; further: series mostly up to about 58 µM). The method in brief: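 Intracellular calcium rise, read as fluorescence every second for 3 min, served as the agonist signal in dye-loaded HEK293 cells expressing TRHR; each compound ran at 15 concentrations in triplicate.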

Molecules are shown by their SMILES. Where “and” joins values, the source holds several entries; their conditions need not be identical. Equal values may be shown once. A number with no mark means an inactive call. Records with an inconclusive call do not appear. A structure can be active in one record and inactive in another. Calls of active or inactive are those of the source. Unless noted, the call rests on the fitted dose curve; in most records, active means well fitted curve in the direction sought with a large enough effect in the repeat runs; inconclusive means weak or mixed curves; inactive means no such curve, though single readings can be large; an effect the other way counts as inactive or inconclusive.
On the % scale 0 is the no-effect control and ±100 the full control effect.

Chain of Progesterone receptor (Homo sapiens) (P06401 whole entry, looked up): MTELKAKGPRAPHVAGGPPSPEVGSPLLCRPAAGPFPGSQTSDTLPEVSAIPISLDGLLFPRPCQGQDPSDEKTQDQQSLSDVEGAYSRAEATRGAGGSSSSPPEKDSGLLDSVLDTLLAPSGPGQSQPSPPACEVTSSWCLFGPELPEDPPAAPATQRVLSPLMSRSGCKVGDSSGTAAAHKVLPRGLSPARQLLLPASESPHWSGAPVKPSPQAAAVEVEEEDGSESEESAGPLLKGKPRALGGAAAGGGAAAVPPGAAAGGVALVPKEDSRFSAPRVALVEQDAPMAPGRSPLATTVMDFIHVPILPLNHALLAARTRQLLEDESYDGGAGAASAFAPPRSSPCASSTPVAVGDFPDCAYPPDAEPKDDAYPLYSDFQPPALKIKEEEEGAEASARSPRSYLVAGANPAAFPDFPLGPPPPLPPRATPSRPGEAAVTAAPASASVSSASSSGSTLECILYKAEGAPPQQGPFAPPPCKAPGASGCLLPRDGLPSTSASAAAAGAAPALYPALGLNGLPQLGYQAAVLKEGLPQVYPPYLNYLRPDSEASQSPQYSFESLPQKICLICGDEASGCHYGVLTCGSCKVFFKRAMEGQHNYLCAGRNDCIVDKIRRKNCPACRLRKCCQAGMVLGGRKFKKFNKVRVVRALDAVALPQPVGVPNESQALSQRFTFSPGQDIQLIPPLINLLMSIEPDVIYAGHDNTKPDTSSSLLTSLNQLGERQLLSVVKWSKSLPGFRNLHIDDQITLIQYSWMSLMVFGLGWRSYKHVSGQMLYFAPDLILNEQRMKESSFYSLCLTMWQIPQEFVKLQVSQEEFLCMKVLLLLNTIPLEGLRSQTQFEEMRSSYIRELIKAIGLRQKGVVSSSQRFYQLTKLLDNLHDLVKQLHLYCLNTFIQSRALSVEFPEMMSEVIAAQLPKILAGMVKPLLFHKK
Chain of Thyrotropin-releasing hormone receptor (Homo sapiens) (P34981 whole entry, looked up): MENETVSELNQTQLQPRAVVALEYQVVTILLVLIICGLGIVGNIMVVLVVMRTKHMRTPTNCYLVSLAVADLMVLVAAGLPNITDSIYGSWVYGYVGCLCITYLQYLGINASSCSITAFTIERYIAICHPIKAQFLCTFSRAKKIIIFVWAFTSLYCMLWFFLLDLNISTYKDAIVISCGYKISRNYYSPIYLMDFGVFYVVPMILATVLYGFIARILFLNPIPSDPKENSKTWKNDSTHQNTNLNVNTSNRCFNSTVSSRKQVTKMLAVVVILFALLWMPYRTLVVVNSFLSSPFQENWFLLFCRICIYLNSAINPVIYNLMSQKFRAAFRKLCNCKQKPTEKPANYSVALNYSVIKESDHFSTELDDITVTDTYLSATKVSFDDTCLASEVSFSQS

On to `OCCNCCO`, for which the Potency result in [1], in assay [2], in assay [3], in assay [4], in [5] and in assay [6] was “inactive” throughout. Also, the Potency entry in assay [7], in [9] and in assay [10] was “inactive” each time. The call in assay [8] was inactive.

`CC(C)[C@@H]1CC[C@@H](C)CC1=O`: the Potency entry in [1], in [2], in assay [3], in assay [4], in assay [5] and in assay [6] was “inactive” each time. For the same compound, the Potency result in assay [7] is “inactive”. Besides, in assay [8], the compound was called inactive.

For `CNC[C@H](O)c1ccc(O)c(O)c1`, in assay [1], the activity change, negative = cytotoxicity was -2.01% [at 19 µM]. Besides, the Potency in assay [2] was 4.33 µM (active). In [2], the activation was -0.635% [at 19 µM]. The Potency result in assay [3], in [4], in assay [5], in assay [6], in [7] and in assay [9] was “inactive” throughout. In [10], the Potency entry is “inactive”. Also, the call in assay [8] was inactive.

Take `CC(C)(Oc1ccc(Cl)cc1)C(=O)O`: the Potency result in assay [1], in [2], in [3], in assay [4], in [5] and in assay [6] was “inactive” throughout. The Potency result in assay [7] is “inactive”. Besides, in [8], the outcome was inactive.

Consider `Cc1ccc(S(=O)(=O)O)cc1C`, for which the Potency result in assay [1], in assay [2], in assay [3], in assay [4], in assay [5] and in assay [6] was “inactive” throughout. For the same compound, the Potency result in assay [7], in [9] and in assay [10] was “inactive” in each case. In addition, the call in assay [8] was inactive.

On to `Cc1ccc2c(c1)C(=O)OC2=O`, for which the Potency entry in [1], in assay [2], in assay [3], in [4], in assay [5] and in [6] was “inactive” in each case. Moreover, the Potency result in assay [7], in assay [9] and in assay [10] was “inactive” throughout. Also, the outcome in [8] was inactive.

Take `CCC(Cc1c(I)cc(I)c(N)c1I)C(=O)O` (stereo not drawn): the Potency result in assay [1], in assay [2], in [3], in assay [4], in assay [5] and in assay [6] was “inactive” in each case. Besides, the Potency result in [7], in assay [9] and in [10] was “inactive” in each case. In [8], the compound was classed as inactive.

As to `CC(=O)[C@H]1CC[C@H]2[C@@H]3CC=C4C[C@@H](O)CC[C@]4(C)[C@H]3CC[C@]12C`, the Potency entry in assay [1], in assay [3], in assay [4], in [5], in [6] and in assay [7] was “inactive” each time. Further, the Potency in assay [2] is 4.85 µM (active). Besides, the call in [8] was inactive.

For the compound `[Na+]`, the Potency result in assay [1], in [2], in [3], in assay [4], in [5] and in assay [6] was “inactive” throughout. Moreover, the Potency result in assay [7] is “inactive”. Also, in assay [8], the result was inactive.

For `CC(=O)[C@@]1(O)CC[C@H]2[C@@H]3C[C@H](C)C4=CC(=O)C=C[C@]4(C)[C@@]3(F)[C@@H](O)C[C@@]21C`, the Potency result in [1], in [3], in assay [4], in [5], in assay [6] and in [7] was “inactive” each time. In addition, the Potency result in assay [9] and in assay [10] was “inactive” each time. In addition, in assay [2], the Potency is 61.1 nM (active) and 168 nM (active). In addition, the compound was called inactive in assay [8].

For `O=C(O)CCCC(=O)O`, the Potency result in assay [1], in assay [2], in assay [3], in assay [4], in assay [5] and in assay [6] was “inactive” in each case. Further, the Potency result in assay [7], in assay [9] and in [10] was “inactive” throughout. For the same compound, the compound was classed as inactive in [8].

Consider `CCc1cccc2c3c([nH]c12)C(CC)(CC(=O)O)OCC3` (stereo not drawn), for which the Potency result in [1], in assay [2], in assay [3], in assay [4], in assay [5] and in assay [6] was “inactive” in each case. The Potency result in assay [7] is “inactive”. In addition, the result in assay [8] was inactive.

Take `O=C1CCc2ccccc2O1`: the Potency result in [1], in assay [2], in assay [3], in assay [4], in [5] and in [6] was “inactive” throughout. The Potency result in assay [7], in [9] and in [10] was “inactive” each time. Further, the result in assay [8] was inactive.

For `CC(C)=CCO`, the Potency entry in assay [1], in [2], in assay [3], in [4], in assay [5] and in assay [6] was “inactive” in each case. Further, the Potency result in assay [7], in [9] and in [10] was “inactive” in each case. The compound was called inactive in [8].

Take `COc1ccc2nc(N)sc2c1`: the Potency entry in assay [1], in assay [2], in [3], in assay [4], in assay [6] and in assay [7] was “inactive” each time. Further, the outcome in assay [8] was inactive.

For the compound `Cc1ccc(S(=O)(=O)NCl)cc1`, the Potency entry in assay [1], in assay [2], in [3], in assay [4], in [5] and in [6] was “inactive” throughout. In addition, the Potency entry in assay [7] was “inactive”. The result in [8] was inactive.

Consider `Clc1ccc(Sc2cc(Cl)c(Cl)cc2Cl)cc1`, for which the Potency result in assay [2], in assay [4], in assay [5], in assay [6], in assay [7] and in assay [9] was “inactive” throughout. The Potency result in assay [10] was “inactive”. Moreover, the Potency in [3] is 24.3 µM (active). In assay [8], the result was inactive.

In the case of `COc1ccc(-c2coc3cc(O)cc(O)c3c2=O)cc1`, the Potency result in assay [2], in [4], in assay [6], in [7], in assay [9] and in [10] was “inactive” each time. Besides, the Potency in assay [3] is 6.11 µM (active). Also, the call in assay [8] was inactive.

Regarding `IC(I)I`, the Potency result in assay [2], in assay [3], in assay [4], in assay [5], in [6] and in assay [7] was “inactive” in each case. In addition, the Potency result in assay [9] and in assay [10] was “inactive” in each case. In addition, the result in [8] was inactive.

On to `CC1(C)OC(=O)NC1=O`, for which the Potency entry in assay [2], in assay [3], in assay [4], in assay [6] and in assay [7] was “inactive” in each case. For the same compound, the result in [8] was inactive.

`CCCCCCOCCOCCO`: the Potency result in [2], in assay [3], in [4], in assay [5], in [6] and in [7] was “inactive” each time. Moreover, in [8], the call was inactive.

For the compound `ClC/C=C/CCl`, the Potency entry in assay [2], in [3], in [4], in assay [6], in assay [7] and in assay [9] was “inactive” throughout. Moreover, the Potency result in [10] is “inactive”. Further, the compound was classed as inactive in assay [8].

As for `CC1(C)C(C=C(Cl)Cl)C1C(=O)OCc1cccc(Oc2ccccc2)c1` (stereo not drawn), the Potency result in assay [2], in assay [4], in [5], in assay [6], in assay [7] and in [9] was “inactive” throughout. Further, the Potency result in assay [10] was “inactive”. Moreover, in assay [8], the outcome was inactive.

For the compound `C=CCNCC=C`, the Potency entry in [2], in assay [3], in [4], in [5], in assay [6] and in assay [7] was “inactive” throughout. The Potency entry in assay [9] and in assay [10] was “inactive” throughout. Also, the result in [8] was inactive.

As to `CC(C)[N+](C)(CCOC(=O)C1c2ccccc2Oc2ccccc21)C(C)C`, the Potency entry in assay [2], in [3], in assay [4], in assay [6], in [7] and in assay [9] was “inactive” in each case. Besides, the Potency result in [10] was “inactive”. Also, the compound was classed as inactive in assay [8].

The values are drawn from PubChem BioAssay (Tox21).
